About 83,000 compounds went through this panel and 20% of them were active in at least one assay; those are over-represented in the sample as a whole.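 Assay: single dose, 48 h. Readout: percent growth (0 = no net growth; negative = cell death). Active: <10.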 The source made the active and inactive calls.
Assays:
Test in all cases: NCI-60 one-dose screen, 48 h (100 = growth as untreated, 0 = no growth, -100 = all killed)
HCT-15 colon = conditions: 10 µM unless noted
HT29 colon = conditions: 10 µM unless noted
SNB-75 CNS = conditions: 10 µM unless noted
SNB-19 CNS = conditions: 10 µM unless noted
U251 CNS = conditions: 10 µM unless noted
PC-3 prostate = conditions: 10 µM unless noted
SK-MEL-5 melanoma = conditions: 10 µM unless noted
UACC-62 melanoma = conditions: 10 µM unless noted
LOX IMVI melanoma = conditions: 10 µM unless noted
SK-MEL-28 melanoma = conditions: 10 µM unless noted
SK-MEL-2 melanoma = conditions: 10 µM unless noted
EKVX NSCLC = conditions: 10 µM unless noted
SN12C renal = conditions: 10 µM unless noted
UO-31 renal = conditions: 10 µM unless noted
TK-10 renal = conditions: 10 µM unless noted
ACHN renal = conditions: 10 µM unless noted
CAKI-1 renal = conditions: 10 µM unless noted
A498 renal = conditions: 10 µM
CCRF-CEM leukemia = conditions: 10 µM unless noted
HL-60(TB) leukemia = conditions: 10 µM unless noted

Measured: growth

N#CC1(C#N)C(c2ccc(N(CCCl)CCCl)cc2)OC23CCCCC2C1(C#N)C(=N)O3 (stereo unspecified)
inactive: HCT-15 colon 90.6% | HT29 colon 106% | SNB-75 CNS 63.3% | SNB-19 CNS 84.4% | U251 CNS 75.8% | PC-3 prostate 74.8% | SK-MEL-5 melanoma 83.3% | UACC-62 melanoma 53.2% | LOX IMVI melanoma 68.6% | SK-MEL-28 melanoma 111% | SK-MEL-2 melanoma 122% | EKVX NSCLC 108% | SN12C renal 69.1% | UO-31 renal 72.1% | TK-10 renal 91.9% | ACHN renal 50.2% | CAKI-1 renal 55.8% | A498 renal 56.6% | CCRF-CEM leukemia 77%

Cc1cccc(N2CCN(C(C)C#N)CC2)c1 (stereo unspecified)
inactive: HCT-15 colon 106% | HT29 colon 105% | SNB-75 CNS 106% | SNB-19 CNS 115% | U251 CNS 103% | PC-3 prostate 102% | SK-MEL-5 melanoma 105% | UACC-62 melanoma 111% | LOX IMVI melanoma 94.7% | SK-MEL-28 melanoma 114% | SK-MEL-2 melanoma 104% | EKVX NSCLC 100% | SN12C renal 103% | UO-31 renal 84% | TK-10 renal 119% | ACHN renal 104% | CAKI-1 renal 95% | HL-60(TB) leukemia 94.2% | CCRF-CEM leukemia 107%

NC(=S)c1cn(C2OC(CO)C(O)C2O)c2ncnc(N)c12 (stereo unspecified)
active: HCT-15 colon -11.2% | HT29 colon 2.78% | SNB-75 CNS -8.8% | SNB-19 CNS 9.97% | U251 CNS -7.25% | PC-3 prostate 6.45% | SK-MEL-5 melanoma -73.7% | UACC-62 melanoma -77.1% | LOX IMVI melanoma -22.9% | SK-MEL-28 melanoma -40.3% | SK-MEL-2 melanoma -58.1% | EKVX NSCLC -4.9% | SN12C renal -10.5% | UO-31 renal -9.32% | TK-10 renal -29.5% | ACHN renal -6.08% | CAKI-1 renal -36.6% | A498 renal -32.5% | CCRF-CEM leukemia -40.6%

CCOC(=O)[C@@H](C)C[C@H](Cc1ccccc1)NC(=O)c1csc([C@@H](C[C@H](C(C)C)N(C)C(=O)[C@@H](NC(=O)[C@H]2CCCCN2C)C(C)(C)CC)OC(C)=O)n1
active: HCT-15 colon 8.77% | HT29 colon -4.94% | SNB-75 CNS -5.95% | U251 CNS 9.55% | SK-MEL-5 melanoma -15.3% | SK-MEL-2 melanoma 2.19% | SN12C renal 9.13% | UO-31 renal 7.43% | ACHN renal 2.48% | HL-60(TB) leukemia -33.4% | CCRF-CEM leukemia 3.47%
inactive: SNB-19 CNS 17.6% | PC-3 prostate 24.1% | UACC-62 melanoma 33.1% | LOX IMVI melanoma 14.3% | SK-MEL-28 melanoma 38.6% | EKVX NSCLC 37.4% | TK-10 renal 29.3% | CAKI-1 renal 19.8%

CCCCCCCCCCCCCCCCCCOc1ccccc1COP(=O)(O)OOCC[N+](C)(C)C
active: HT29 colon -11.4% | SNB-75 CNS -4.01% | SNB-19 CNS -13.9% | U251 CNS -58.8% | PC-3 prostate -25.5% | SK-MEL-5 melanoma -72.9% | UACC-62 melanoma -11.5% | LOX IMVI melanoma -88.1% | SN12C renal -6.04% | TK-10 renal 3.59% | ACHN renal 8.89% | CAKI-1 renal 1.63% | HL-60(TB) leukemia -42% | CCRF-CEM leukemia -12.8%
inactive: HCT-15 colon 41.2% | SK-MEL-28 melanoma 21.4% | SK-MEL-2 melanoma 35.9% | EKVX NSCLC 11.4% | UO-31 renal 38.5%

COC(=O)[C@H](C[C@H](Cc1ccccc1)NC(=O)c1csc([C@@H](C[C@H](C(C)C)N(C)C(=O)[C@@H](NC(=O)[C@H]2CCCCN2C)C(C)C)OC(C)=O)n1)NC(=O)OCc1ccccc1
active: HT29 colon -2.9% [8.5 µM] | SK-MEL-5 melanoma -13.3% [8.5 µM] | SK-MEL-28 melanoma -69.7% [8.5 µM] | SK-MEL-2 melanoma 5.82% [8.5 µM] | SN12C renal 9.35% [8.5 µM] | HL-60(TB) leukemia -30.3% [8.5 µM] | CCRF-CEM leukemia 6.6% [8.5 µM]
inactive: HCT-15 colon 13.6% [8.5 µM] | SNB-75 CNS 22.7% [8.5 µM] | SNB-19 CNS 16.3% [8.5 µM] | U251 CNS 14.6% [8.5 µM] | PC-3 prostate 32.4% [8.5 µM] | UACC-62 melanoma 23.8% [8.5 µM] | LOX IMVI melanoma 13.8% [8.5 µM] | EKVX NSCLC 54.7% [8.5 µM] | UO-31 renal 32.3% [8.5 µM] | TK-10 renal 44.2% [8.5 µM] | ACHN renal 13.5% [8.5 µM] | CAKI-1 renal 34.9% [8.5 µM]

CCOc1ccccc1C(=O)OCC(Cl)(Cl)Cl
inactive: HCT-15 colon 110% | HT29 colon 96.4% | SNB-75 CNS 98.3% | SNB-19 CNS 107% | U251 CNS 102% | PC-3 prostate 96.5% | SK-MEL-5 melanoma 106% | UACC-62 melanoma 107% | LOX IMVI melanoma 104% | SK-MEL-28 melanoma 118% | SK-MEL-2 melanoma 116% | EKVX NSCLC 109% | SN12C renal 102% | UO-31 renal 94.4% | TK-10 renal 99.6% | ACHN renal 111% | CAKI-1 renal 98.7% | A498 renal 88.5% | CCRF-CEM leukemia 104%

CCOC(=O)[C@@H](C)C[C@H](Cc1ccccc1)NC(=O)c1nc([C@@H](C[C@H](C(C)C)N(C)C(=O)[C@@H](NC(=O)[C@H]2CCCCN2C)C(C)C)OC(C)=O)sc1CCOCc1ccccc1
active: HCT-15 colon -30.5% | HT29 colon -50.7% | SNB-75 CNS -11.2% | SNB-19 CNS 4.69% | U251 CNS -32.4% | PC-3 prostate 5.66% | SK-MEL-5 melanoma -39.7% | UACC-62 melanoma 4.15% | LOX IMVI melanoma -54.4% | SK-MEL-28 melanoma -23.7% | SK-MEL-2 melanoma -50.6% | SN12C renal -58.9% | UO-31 renal -56.3% | TK-10 renal -6.54% | ACHN renal -22% | CAKI-1 renal -23.5% | HL-60(TB) leukemia -62.9% | CCRF-CEM leukemia 0.263%
inactive: EKVX NSCLC 10.8%

O=C(c1cccc(O)c1O)c1cn(Cc2ccc(F)cc2)c2cccc(O)c12
inactive: HCT-15 colon 27.8% | HT29 colon 94.5% | SNB-75 CNS 55.3% | SNB-19 CNS 37.3% | U251 CNS 31% | PC-3 prostate 39.2% | SK-MEL-5 melanoma 25.4% | LOX IMVI melanoma 29.3% | SK-MEL-28 melanoma 39.2% | EKVX NSCLC 52.4% | SN12C renal 34% | TK-10 renal 77% | ACHN renal 21.5% | CAKI-1 renal 21.5%
active: UACC-62 melanoma 9.18% | SK-MEL-2 melanoma -6.9% | UO-31 renal -10.3% | HL-60(TB) leukemia -32.8% | CCRF-CEM leukemia 4.35%

COC(=O)[C@@H](C[C@H](Cc1ccccc1)NC(=O)c1csc([C@@H](C[C@H](C(C)C)N(C)C(=O)[C@@H](NC(=O)[C@H]2CCCCN2C)C(C)C)OC(C)=O)n1)NC(=O)OCc1ccccc1
inactive: SNB-75 CNS 25.6% [9.5 µM] | SNB-19 CNS 25.4% [9.5 µM] | PC-3 prostate 32.2% [9.5 µM] | UACC-62 melanoma 27.1% [9.5 µM] | LOX IMVI melanoma 14.7% [9.5 µM] | EKVX NSCLC 51.5% [9.5 µM] | SN12C renal 15% [9.5 µM] | UO-31 renal 27.3% [9.5 µM] | TK-10 renal 45.2% [9.5 µM] | ACHN renal 16.4% [9.5 µM] | CAKI-1 renal 35.1% [9.5 µM]
active: HCT-15 colon 9.05% [9.5 µM] | HT29 colon -19.6% [9.5 µM] | U251 CNS 6.82% [9.5 µM] | SK-MEL-5 melanoma -3.63% [9.5 µM] | SK-MEL-28 melanoma -52.6% [9.5 µM] | SK-MEL-2 melanoma -10.4% [9.5 µM] | HL-60(TB) leukemia -40.2% [9.5 µM] | CCRF-CEM leukemia 6.42% [9.5 µM]

CN(CCCCN(C)CCOS(C)(=O)=O)CCOS(C)(=O)=O
active: CAKI-1 renal 2.42%
inactive: HCT-15 colon 89.4% | HT29 colon 86.9% | SNB-75 CNS 88.5% | SNB-19 CNS 94.7% | U251 CNS 71.8% | PC-3 prostate 85.3% | SK-MEL-5 melanoma 84.4% | UACC-62 melanoma 56.1% | LOX IMVI melanoma 58% | SK-MEL-28 melanoma 95.1% | SK-MEL-2 melanoma 102% | EKVX NSCLC 112% | SN12C renal 71.9% | UO-31 renal 71.5% | TK-10 renal 98.7% | ACHN renal 24.9% | HL-60(TB) leukemia 61.4% | CCRF-CEM leukemia 50.3%

Cc1ccccc1NC(=NCCCN1CC1)Nc1ccccc1C
inactive: HCT-15 colon 96% | HT29 colon 75.5% | SNB-75 CNS 100% | SNB-19 CNS 96.8% | U251 CNS 91.5% | PC-3 prostate 74.4% | SK-MEL-5 melanoma 98% | UACC-62 melanoma 105% | LOX IMVI melanoma 75.3% | SK-MEL-28 melanoma 111% | SK-MEL-2 melanoma 114% | EKVX NSCLC 96.8% | SN12C renal 92.1% | UO-31 renal 73.3% | TK-10 renal 99.7% | ACHN renal 90.1% | CAKI-1 renal 77.5% | A498 renal 91.7% | CCRF-CEM leukemia 89.7%

O=C1C2CC=CCC2C(=O)N1SC(Cl)(Cl)Cl (stereo unspecified)
active: UO-31 renal 4.07%
inactive: HCT-15 colon 67.3% | HT29 colon 89.2% | SNB-75 CNS 104% | SNB-19 CNS 91.5% | U251 CNS 98.8% | PC-3 prostate 81.9% | SK-MEL-5 melanoma 94.1% | UACC-62 melanoma 93.6% | LOX IMVI melanoma 78.6% | SK-MEL-28 melanoma 132% | SK-MEL-2 melanoma 122% | EKVX NSCLC 121% | SN12C renal 97.4% | TK-10 renal 115% | ACHN renal 72.3% | CAKI-1 renal 72.8% | A498 renal 139% | HL-60(TB) leukemia 46.2% | CCRF-CEM leukemia 21.6%

C[C@]12CCc3sc(-c4cccc(F)c4)nc3C1=CC[C@@H]1[C@@H]2CC[C@]2(C)C(=O)CC[C@@H]12
active: HCT-15 colon -38.2% | HT29 colon 5.21% | LOX IMVI melanoma 1.34% | UO-31 renal 1.08%
inactive: SNB-75 CNS 44.6% | SNB-19 CNS 60% | U251 CNS 18.8% | PC-3 prostate 35% | SK-MEL-5 melanoma 61.5% | UACC-62 melanoma 34.9% | SK-MEL-28 melanoma 48% | SK-MEL-2 melanoma 32.1% | EKVX NSCLC 68.3% | SN12C renal 42.9% | TK-10 renal 24% | ACHN renal 11.9% | CAKI-1 renal 36.9% | HL-60(TB) leukemia 34.2% | CCRF-CEM leukemia 15.8%

CCCCCCCOC(C(=O)OCCN(CC)CC)(c1ccccc1)c1ccccc1
inactive: HCT-15 colon 49.9% | HT29 colon 31.4% | SNB-75 CNS 86.1% | SNB-19 CNS 94% | U251 CNS 77.8% | PC-3 prostate 61.2% | SK-MEL-5 melanoma 78.2% | UACC-62 melanoma 103% | LOX IMVI melanoma 92.2% | SK-MEL-28 melanoma 96% | SK-MEL-2 melanoma 103% | EKVX NSCLC 76.1% | SN12C renal 93.6% | UO-31 renal 69% | TK-10 renal 77.8% | ACHN renal 92.3% | CAKI-1 renal 65.4% | HL-60(TB) leukemia 79.1% | CCRF-CEM leukemia 82.5%
